Paper PMC7862700, “An all-to-all approach to the identification of sequence-specific readers for epigenetic DNA modifications on cytosine”

Legend:
Test in all cases: DAPPL (digital affinity profiling via proximity ligation, sequencing); 10 mM Tris-HCl pH 7.5, 50 mM NaCl, 1 mM DTT, 4% glycerol, room temperature, 30 min; GST-TFs on glutathione beads, 16-mer random dsDNA library, 0.1% formaldehyde crosslink after washing; high values mean tight binding
Conditions in all cases: protein: recombinant; tags: N-terminal GST; dsDNA, one strand shown
ERF = target: T1, ERF (Homo sapiens, UniProt P50548 1-548)
T1 sequence: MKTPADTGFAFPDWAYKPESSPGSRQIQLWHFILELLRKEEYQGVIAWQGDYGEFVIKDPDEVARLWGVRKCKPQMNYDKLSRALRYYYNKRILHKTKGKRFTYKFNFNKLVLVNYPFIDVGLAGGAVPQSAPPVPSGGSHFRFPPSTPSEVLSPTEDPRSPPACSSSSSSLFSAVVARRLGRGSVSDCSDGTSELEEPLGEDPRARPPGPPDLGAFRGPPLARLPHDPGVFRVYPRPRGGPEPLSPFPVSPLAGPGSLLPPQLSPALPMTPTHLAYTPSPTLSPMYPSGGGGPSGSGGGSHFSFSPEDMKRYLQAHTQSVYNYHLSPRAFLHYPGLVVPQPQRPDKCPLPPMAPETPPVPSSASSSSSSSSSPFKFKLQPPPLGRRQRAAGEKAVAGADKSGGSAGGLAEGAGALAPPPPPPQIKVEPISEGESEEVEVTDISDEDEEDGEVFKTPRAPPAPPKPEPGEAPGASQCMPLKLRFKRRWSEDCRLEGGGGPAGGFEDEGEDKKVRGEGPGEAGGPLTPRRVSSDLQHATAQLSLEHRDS
Outline: (§1)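 Human transcription factors carrying a GST fusion were produced in yeast, bound to glutathione beads, tagged with DNA barcodes and pooled together with a tag-only sample. Each pool was held with 200 nmole of a random double-stranded 16-mer DNA library in Tris/NaCl/DTT/glycerol buffer for 30 min at room temperature, then washed, crosslinked in 0.1% formaldehyde, proximity-ligated with BsaI/T4 ligase (1 h, 37 °C), PCR-amplified and sequenced on an Illumina NextSeq500. Binding signal is the read frequency of each hexamer for a given factor divided by its frequency in the tag-only sample.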

ETV3L = target: T2, ETV3L (Homo sapiens, UniProt Q6ZN32 1-361)
T2 sequence: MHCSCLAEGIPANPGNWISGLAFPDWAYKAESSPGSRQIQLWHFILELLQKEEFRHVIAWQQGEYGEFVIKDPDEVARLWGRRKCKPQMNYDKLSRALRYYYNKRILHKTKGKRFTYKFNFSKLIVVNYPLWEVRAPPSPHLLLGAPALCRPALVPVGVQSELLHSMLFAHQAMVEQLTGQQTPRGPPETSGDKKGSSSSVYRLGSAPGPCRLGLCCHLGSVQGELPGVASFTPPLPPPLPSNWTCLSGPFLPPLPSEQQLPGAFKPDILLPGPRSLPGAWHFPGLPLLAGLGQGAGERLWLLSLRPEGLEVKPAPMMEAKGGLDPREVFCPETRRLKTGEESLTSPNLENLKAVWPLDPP
Outline: as §1

ETS2 = target: T3, ETS2 (Homo sapiens, UniProt P15036 1-469)
T3 sequence: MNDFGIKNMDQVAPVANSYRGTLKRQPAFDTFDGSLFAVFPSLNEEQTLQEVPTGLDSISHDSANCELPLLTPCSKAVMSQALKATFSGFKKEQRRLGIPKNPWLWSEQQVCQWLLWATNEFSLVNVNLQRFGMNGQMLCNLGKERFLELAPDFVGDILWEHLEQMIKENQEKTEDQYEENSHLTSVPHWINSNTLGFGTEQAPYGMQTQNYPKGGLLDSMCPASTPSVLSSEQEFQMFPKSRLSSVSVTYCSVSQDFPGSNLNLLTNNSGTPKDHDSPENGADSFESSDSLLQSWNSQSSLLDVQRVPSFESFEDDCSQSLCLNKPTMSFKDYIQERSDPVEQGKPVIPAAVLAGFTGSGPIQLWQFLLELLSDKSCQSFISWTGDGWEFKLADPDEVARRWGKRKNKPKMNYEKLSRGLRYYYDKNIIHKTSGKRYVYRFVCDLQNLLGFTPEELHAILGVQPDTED
Outline: as §1

SPDEF = target: T4, SPDEF (Homo sapiens, UniProt O95238 1-335)
T4 sequence: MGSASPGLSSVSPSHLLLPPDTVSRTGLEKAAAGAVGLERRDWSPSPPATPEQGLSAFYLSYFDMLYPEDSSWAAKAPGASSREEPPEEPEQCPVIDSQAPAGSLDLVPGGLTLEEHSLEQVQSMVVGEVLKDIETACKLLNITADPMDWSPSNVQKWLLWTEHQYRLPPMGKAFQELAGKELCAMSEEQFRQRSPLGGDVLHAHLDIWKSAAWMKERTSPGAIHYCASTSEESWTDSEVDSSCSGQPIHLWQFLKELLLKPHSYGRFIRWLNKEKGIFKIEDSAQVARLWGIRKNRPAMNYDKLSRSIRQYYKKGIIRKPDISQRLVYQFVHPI
Outline: as §1

ETV7 = target: T5, ETV7 (Homo sapiens, UniProt Q9Y603 1-341)
T5 sequence: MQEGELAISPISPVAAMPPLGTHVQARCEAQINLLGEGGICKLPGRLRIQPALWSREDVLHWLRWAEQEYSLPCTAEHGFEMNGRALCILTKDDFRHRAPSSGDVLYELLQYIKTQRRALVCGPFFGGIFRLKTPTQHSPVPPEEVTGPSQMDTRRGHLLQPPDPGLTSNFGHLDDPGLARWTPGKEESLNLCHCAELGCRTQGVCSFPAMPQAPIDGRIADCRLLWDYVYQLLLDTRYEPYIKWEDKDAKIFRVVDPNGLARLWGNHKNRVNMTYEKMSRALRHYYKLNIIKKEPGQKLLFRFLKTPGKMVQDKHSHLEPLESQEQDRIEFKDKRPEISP
Outline: as §1

ELF5 = target: T6, ELF5 (Homo sapiens, UniProt Q9UKW6-2 1-255)
T6 sequence: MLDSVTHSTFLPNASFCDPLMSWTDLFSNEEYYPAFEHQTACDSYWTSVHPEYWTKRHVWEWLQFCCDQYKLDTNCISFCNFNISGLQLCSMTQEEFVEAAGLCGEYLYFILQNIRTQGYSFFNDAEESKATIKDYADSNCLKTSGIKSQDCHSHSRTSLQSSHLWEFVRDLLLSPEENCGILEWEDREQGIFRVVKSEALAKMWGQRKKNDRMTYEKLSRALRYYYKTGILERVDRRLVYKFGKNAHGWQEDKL
Outline: as §1

ETV3 = target: T7, ETV3 (Homo sapiens, UniProt P41162-2 1-143)
T7 sequence: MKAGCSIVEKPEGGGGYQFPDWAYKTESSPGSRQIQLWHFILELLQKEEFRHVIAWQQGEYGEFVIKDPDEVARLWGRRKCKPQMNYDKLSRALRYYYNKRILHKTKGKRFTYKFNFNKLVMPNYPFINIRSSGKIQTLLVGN
Outline: as §1

ETV6 = ETV6 (Homo sapiens, UniProt P41212 1-452)
Outline: as §1

Chain of ETV6 (P41212 whole entry): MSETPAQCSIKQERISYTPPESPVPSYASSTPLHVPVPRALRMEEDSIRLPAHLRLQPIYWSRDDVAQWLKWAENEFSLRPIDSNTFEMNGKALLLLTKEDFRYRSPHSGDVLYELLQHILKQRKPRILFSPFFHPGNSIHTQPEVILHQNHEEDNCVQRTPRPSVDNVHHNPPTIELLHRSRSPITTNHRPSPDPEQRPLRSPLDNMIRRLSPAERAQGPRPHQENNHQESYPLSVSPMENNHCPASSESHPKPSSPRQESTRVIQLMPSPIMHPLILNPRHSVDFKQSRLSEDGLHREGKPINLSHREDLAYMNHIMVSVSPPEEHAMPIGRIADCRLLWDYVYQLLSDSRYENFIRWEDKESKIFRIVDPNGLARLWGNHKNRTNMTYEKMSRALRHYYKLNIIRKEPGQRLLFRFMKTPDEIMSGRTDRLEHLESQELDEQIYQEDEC

Sequence	binding signal (ERF)	binding signal (ETV3L)	binding signal (ETS2)	binding signal (SPDEF)	binding signal (ETV7)	binding signal (ELF5)	binding signal (ETV3)	binding signal (ETV6)
CCTCCG	1.41 fold enrichment (6-mer frequency, TF over GST control)	1.65 fold enrichment (6-mer frequency, TF over GST control)	1.31 fold enrichment (6-mer frequency, TF over GST control)	1.36 fold enrichment (6-mer frequency, TF over GST control)	1.2 fold enrichment (6-mer frequency, TF over GST control)	1.35 fold enrichment (6-mer frequency, TF over GST control)	1.3 fold enrichment (6-mer frequency, TF over GST control)	1.31 fold enrichment (6-mer frequency, TF over GST control)
CCTAAC	1.53 fold enrichment (6-mer frequency, TF over GST control)	1.45 fold enrichment (6-mer frequency, TF over GST control)	1.38 fold enrichment (6-mer frequency, TF over GST control)	1.41 fold enrichment (6-mer frequency, TF over GST control)	1.25 fold enrichment (6-mer frequency, TF over GST control)	1.39 fold enrichment (6-mer frequency, TF over GST control)	1.32 fold enrichment (6-mer frequency, TF over GST control)	1.3 fold enrichment (6-mer frequency, TF over GST control)
CATAAC	1.12 fold enrichment (6-mer frequency, TF over GST control)	1.18 fold enrichment (6-mer frequency, TF over GST control)	1.19 fold enrichment (6-mer frequency, TF over GST control)	1.15 fold enrichment (6-mer frequency, TF over GST control)	1.18 fold enrichment (6-mer frequency, TF over GST control)	1.15 fold enrichment (6-mer frequency, TF over GST control)	1.17 fold enrichment (6-mer frequency, TF over GST control)	1.23 fold enrichment (6-mer frequency, TF over GST control)
CCGTAT	1.19 fold enrichment (6-mer frequency, TF over GST control)	1.17 fold enrichment (6-mer frequency, TF over GST control)	1.18 fold enrichment (6-mer frequency, TF over GST control)	1.41 fold enrichment (6-mer frequency, TF over GST control)	1.09 fold enrichment (6-mer frequency, TF over GST control)	1.31 fold enrichment (6-mer frequency, TF over GST control)	1.38 fold enrichment (6-mer frequency, TF over GST control)	1.24 fold enrichment (6-mer frequency, TF over GST control)
CGCCCC	1.28 fold enrichment (6-mer frequency, TF over GST control)	1.31 fold enrichment (6-mer frequency, TF over GST control)	1.05 fold enrichment (6-mer frequency, TF over GST control)	1.18 fold enrichment (6-mer frequency, TF over GST control)	1.2 fold enrichment (6-mer frequency, TF over GST control)	1.1 fold enrichment (6-mer frequency, TF over GST control)	1.16 fold enrichment (6-mer frequency, TF over GST control)	1.19 fold enrichment (6-mer frequency, TF over GST control)
AGCCTC	1.22 fold enrichment (6-mer frequency, TF over GST control)	1.32 fold enrichment (6-mer frequency, TF over GST control)	1.3 fold enrichment (6-mer frequency, TF over GST control)	1.14 fold enrichment (6-mer frequency, TF over GST control)	1.31 fold enrichment (6-mer frequency, TF over GST control)	1.16 fold enrichment (6-mer frequency, TF over GST control)	1.15 fold enrichment (6-mer frequency, TF over GST control)	1.18 fold enrichment (6-mer frequency, TF over GST control)
ACTCAT	1.39 fold enrichment (6-mer frequency, TF over GST control)	1.26 fold enrichment (6-mer frequency, TF over GST control)	1.29 fold enrichment (6-mer frequency, TF over GST control)	1.24 fold enrichment (6-mer frequency, TF over GST control)	1.27 fold enrichment (6-mer frequency, TF over GST control)	1.32 fold enrichment (6-mer frequency, TF over GST control)	1.3 fold enrichment (6-mer frequency, TF over GST control)	1.31 fold enrichment (6-mer frequency, TF over GST control)
GTCCTT	1.14 fold enrichment (6-mer frequency, TF over GST control)	1.29 fold enrichment (6-mer frequency, TF over GST control)	1.28 fold enrichment (6-mer frequency, TF over GST control)	1.29 fold enrichment (6-mer frequency, TF over GST control)	1.11 fold enrichment (6-mer frequency, TF over GST control)	1.43 fold enrichment (6-mer frequency, TF over GST control)	1.18 fold enrichment (6-mer frequency, TF over GST control)	1.26 fold enrichment (6-mer frequency, TF over GST control)
TATCTG	1.2 fold enrichment (6-mer frequency, TF over GST control)	1.41 fold enrichment (6-mer frequency, TF over GST control)	1.11 fold enrichment (6-mer frequency, TF over GST control)	1.13 fold enrichment (6-mer frequency, TF over GST control)	1.2 fold enrichment (6-mer frequency, TF over GST control)	1.14 fold enrichment (6-mer frequency, TF over GST control)	1.21 fold enrichment (6-mer frequency, TF over GST control)	1.17 fold enrichment (6-mer frequency, TF over GST control)
ATTCAA	1.38 fold enrichment (6-mer frequency, TF over GST control)	1.34 fold enrichment (6-mer frequency, TF over GST control)	1.36 fold enrichment (6-mer frequency, TF over GST control)	1.31 fold enrichment (6-mer frequency, TF over GST control)	1.19 fold enrichment (6-mer frequency, TF over GST control)	1.24 fold enrichment (6-mer frequency, TF over GST control)	1.37 fold enrichment (6-mer frequency, TF over GST control)	1.33 fold enrichment (6-mer frequency, TF over GST control)
ACGGCC	1.02 fold enrichment (6-mer frequency, TF over GST control)	1.13 fold enrichment (6-mer frequency, TF over GST control)	1.1 fold enrichment (6-mer frequency, TF over GST control)	1.17 fold enrichment (6-mer frequency, TF over GST control)	1.13 fold enrichment (6-mer frequency, TF over GST control)	1.02 fold enrichment (6-mer frequency, TF over GST control)	1.13 fold enrichment (6-mer frequency, TF over GST control)	1.08 fold enrichment (6-mer frequency, TF over GST control)
CGACGC	1.17 fold enrichment (6-mer frequency, TF over GST control)	1.08 fold enrichment (6-mer frequency, TF over GST control)	1.16 fold enrichment (6-mer frequency, TF over GST control)	1.04 fold enrichment (6-mer frequency, TF over GST control)	1.05 fold enrichment (6-mer frequency, TF over GST control)	1.05 fold enrichment (6-mer frequency, TF over GST control)	1 fold enrichment (6-mer frequency, TF over GST control)	1.09 fold enrichment (6-mer frequency, TF over GST control)
CACTCG	1.1 fold enrichment (6-mer frequency, TF over GST control)	1.11 fold enrichment (6-mer frequency, TF over GST control)	1.22 fold enrichment (6-mer frequency, TF over GST control)	1.04 fold enrichment (6-mer frequency, TF over GST control)	1.13 fold enrichment (6-mer frequency, TF over GST control)	1.05 fold enrichment (6-mer frequency, TF over GST control)	1.09 fold enrichment (6-mer frequency, TF over GST control)	1.1 fold enrichment (6-mer frequency, TF over GST control)
TGCCAT	1.17 fold enrichment (6-mer frequency, TF over GST control)	1.09 fold enrichment (6-mer frequency, TF over GST control)	1.05 fold enrichment (6-mer frequency, TF over GST control)	1.19 fold enrichment (6-mer frequency, TF over GST control)	1.09 fold enrichment (6-mer frequency, TF over GST control)	1.08 fold enrichment (6-mer frequency, TF over GST control)	1.2 fold enrichment (6-mer frequency, TF over GST control)	1.1 fold enrichment (6-mer frequency, TF over GST control)
ACGATA	1.2 fold enrichment (6-mer frequency, TF over GST control)	1.18 fold enrichment (6-mer frequency, TF over GST control)	1.25 fold enrichment (6-mer frequency, TF over GST control)	1.13 fold enrichment (6-mer frequency, TF over GST control)	1.22 fold enrichment (6-mer frequency, TF over GST control)	1.09 fold enrichment (6-mer frequency, TF over GST control)	1.13 fold enrichment (6-mer frequency, TF over GST control)	1.18 fold enrichment (6-mer frequency, TF over GST control)
